Source: PubChem BioAssay (NCI)
“And” between values parts separate entries of the source, which are not always exact repeats. Equal entries are not always repeated. Compounds without any hit were thinned out: in the full panel of roughly 83,000, 20% have a hit.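 Step 1: grow cells in 96-well plates. Step 2: add test compound at a single concentration. Step 3: incubate 48 h. Step 4: record percent growth.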 The source made the active and inactive calls. Rule for the calls: active = growth percent below 10; inactive = the rest.

Legend:
Experiment in all cases: NCI-60 one-dose screen, 48 h (100 = growth as untreated, 0 = no growth, -100 = all killed)
[1] = tested on: HT29 colon
[2] = tested on: SNB-75 CNS
[3] = tested on: SNB-19 CNS
[4] = tested on: PC-3 prostate
[5] = tested on: SK-MEL-5 melanoma
[6] = tested on: UACC-62 melanoma
[7] = tested on: LOX IMVI melanoma
[8] = tested on: SK-MEL-28 melanoma
[9] = tested on: SK-MEL-2 melanoma
[10] = tested on: U251 CNS; conditions: 10 µM

Measured: growth

C=C1N(C)c2ccc(Cl)cc2C1(C)C
inactive: [1]; 10 µM 35.7% | [2]; 10 µM 62% | [3]; 10 µM 55.1% | [4]; 10 µM 32.9% | [5]; 10 µM 90.5% | [6]; 10 µM 69.5% | [7]; 10 µM 51.9% | [8]; 10 µM 84.5% | [9]; 10 µM 101%

S=C1SCN(CCc2ccccc2)CN1CCc1ccccc1
inactive: [1]; 10 µM 95.8% | [2]; 10 µM 87.5% | [3]; 10 µM 105% | [4]; 10 µM 93.6% | [5]; 10 µM 89% | [6]; 10 µM 94.9% | [7]; 10 µM 90.9% | [8]; 10 µM 92.4% | [9]; 10 µM 105%

Cc1cc(Cl)ccc1NC(=O)/C(Cl)=C1/Sc2ccccc2NC1=O
inactive: [1]; 10 µM 107% | [2]; 10 µM 70.8% | [3]; 10 µM 94% | [4]; 10 µM 78% | [5]; 10 µM 90% | [6]; 10 µM 74% | [7]; 10 µM 73.6% | [8]; 10 µM 125%

ClCCn1c(CCl)nc2ccc(Cl)cc21
active: [1]; 10 µM -59.8% | [4]; 10 µM -63.9% | [5]; 10 µM -94.9% | [6]; 10 µM -79.6% | [7]; 10 µM 2.97% | [9]; 10 µM -56%
inactive: [2]; 10 µM 20.7% | [3]; 10 µM 47.9% | [8]; 10 µM 42.8%

CN(CC(=O)O)c1ccc(/C=C/c2ccnc3ccccc23)cc1
inactive: [1]; 10 µM 88.6% | [2]; 10 µM 90.3% | [3]; 10 µM 87.9% | [4]; 10 µM 71.2% | [5]; 10 µM 93% | [6]; 10 µM 72.3% | [7]; 10 µM 94.8% | [8]; 10 µM 100% | [9]; 10 µM 89%

Cc1cc(O)c2c(c1O)C(=O)C13C(=C2O)C(=O)C2C(O)C1C1C(O)C3C(=O)C3=C(O)c4c(O)cc(C)c(O)c4C(=O)C321 (configuration not stated)
active: [1]; 10 µM 3.7% | [3]; 10 µM 5.61% | [5]; 10 µM -74.9% | [6]; 10 µM -48.1% | [7]; 10 µM 7.97% | [8]; 10 µM 9.99% | [9]; 10 µM -6.64%
inactive: [2]; 10 µM 20% | [4]; 10 µM 10.3%

O=c1[nH]cc(/C=N\Nc2ccccc2)c(=O)[nH]1
active: [6]; 10 µM 7.82%
inactive: [1]; 10 µM 58.8% | [2]; 10 µM 102% | [3]; 10 µM 103% | [4]; 10 µM 52.1% | [5]; 10 µM 57.8% | [7]; 10 µM 45.8% | [8]; 10 µM 81.5% | [9]; 10 µM 46.1%

N#C/C(=C/N1C(=O)/C(=C/c2ccc([N+](=O)[O-])cc2)SC1=S)c1nc2ccccc2s1
inactive: [1]; 10 µM 98.6% | [2]; 10 µM 84.5% | [3]; 10 µM 86.4% | [4]; 10 µM 79.7% | [5]; 10 µM 63.5% | [6]; 10 µM 70.1% | [7]; 10 µM 88% | [8]; 10 µM 105% | [9]; 10 µM 94.4%

COc1cc(N)ccc1Nc1c2ccccc2nc2ccccc12
active: [1]; 10 µM -62.4% | [7]; 10 µM -23.6%
inactive: [2]; 10 µM 91% | [3]; 10 µM 99.7% | [4]; 10 µM 59% | [5]; 10 µM 85% | [6]; 10 µM 89.6% | [8]; 10 µM 107% | [9]; 10 µM 109%

O=S(=O)(c1cc(Cl)ccc1O)c1cc(Cl)ccc1O
inactive: [1]; 10 µM 105% | [2]; 10 µM 77.1% | [3]; 10 µM 91.8% | [4]; 10 µM 80.6% | [5]; 10 µM 53.5% | [6]; 10 µM 31.1% | [7]; 10 µM 93.5% | [8]; 10 µM 87.5% | [9]; 10 µM 64%

O=C1C(Cl)=C(Cl)C(Cl)(Cl)C(Cl)C1(Cl)Cl (configuration not stated)
inactive: [1]; 10 µM 99.5% | [2]; 10 µM 88.9% | [3]; 10 µM 108% | [4]; 10 µM 101% | [5]; 10 µM 106% | [6]; 10 µM 98.7% | [7]; 10 µM 96.2% | [8]; 10 µM 114% | [9]; 10 µM 100%

O=C(O)c1ccccc1.[Ag]
inactive: [1]; 10 µM 97.9% | [2]; 10 µM 110% | [3]; 10 µM 105% | [4]; 10 µM 86.8% | [5]; 10 µM 28.5% | [6]; 10 µM 105% | [7]; 10 µM 17% | [8]; 10 µM 106% | [9]; 10 µM 122%

COc1ccc2oc(-c3ccc(Cl)cc3)c(N3CCN(C)CC3)c2c1
inactive: [2]; 10 µM 18.3% | [3]; 10 µM 48.6%
active: [1]; 10 µM -1.44% | [4]; 10 µM 4.07% | [5]; 10 µM -14.8% | [6]; 10 µM -52.6% | [7]; 10 µM -87.5% | [8]; 10 µM -12.3% | [9]; 10 µM -15.9%

CCC(=O)Oc1ccc(/C=N/NC(N)=S)nc1
inactive: [1]; 10 µM 60.8% | [2]; 10 µM 41% | [3]; 10 µM 72.7% | [4]; 10 µM 54.1% | [5]; 10 µM 31% | [7]; 10 µM 18.1% | [8]; 10 µM 79% | [9]; 10 µM 53.2%
active: [6]; 10 µM 7.95%

COc1ccc2c(c1)[nH]c1c(/C=C/c3ccccc3)nccc12
inactive: [1]; 10 µM 21.6% | [2]; 10 µM 35.7% | [3]; 10 µM 76.5% | [10] 70.4% | [4]; 10 µM 42.5% | [5]; 10 µM 72.8% | [6]; 10 µM 78.9% | [7]; 10 µM 63.4% | [9]; 10 µM 89.5%

S=P(N1CC1)(N1CC1)N1CC1
inactive: [1]; 10 µM 99.6% and 83.1% | [1]; 100 µM 54.6% | [2]; 10 µM 109% and 69% | [2]; 100 µM 43.2% | [3]; 10 µM 102% and 101% | [3]; 100 µM 37.3% | [4]; 10 µM 97.5% and 90.9% | [4]; 100 µM 52.7% | [5]; 10 µM 96.9% and 92.8% | [5]; 100 µM 48.6% | [6]; 10 µM 100% and 71.7% | [6]; 100 µM 37.1% | [7]; 10 µM 99.2% and 80.5% | [7]; 100 µM 33% | [8]; 10 µM 131% and 116% | [9]; 10 µM 116% and 93.3% | [9]; 100 µM 113%

CN(C)CCNc1cccc2sc3ccc(O)cc3c(=O)c12
inactive: [2]; 10 µM 31.8% | [3]; 10 µM 57.4% | [4]; 10 µM 38.7% | [5]; 10 µM 44% | [6]; 10 µM 57.8% | [7]; 10 µM 18.3% | [8]; 10 µM 69.2% | [9]; 10 µM 64%
active: [1]; 10 µM 6.36%

Cn1c2nc3ccccc3c-2nc2ccccc21
inactive: [1]; 10 µM 99.7% and 103% | [2]; 10 µM 101% and 81.1% | [3]; 10 µM 88.8% and 82.8% | [4]; 10 µM 95.4% and 99.7% | [5]; 10 µM 82.5% and 65.6% | [6]; 10 µM 87.4% and 91.2% | [7]; 10 µM 99.5% and 86.1% | [8]; 10 µM 113% and 106% | [9]; 10 µM 113% and 112%

CC(=O)O[C@H]1C(=O)[C@@]2(C)[C@H]([C@H](OC(=O)c3ccccc3)[C@]3(O)C[C@H](OC(=O)[C@H](O)[C@@H](NC(=O)c4ccccc4)c4ccccc4)C(C)=C1C3(C)C)[C@]1(OC(C)=O)CO[C@@H]1C[C@@H]2O
inactive: [3]; 0.01 µM 30% | [3]; 2.5 µM 25.9% | [3]; 5 µM 30.1% | [3]; 10 µM 31.4% and 35.6% | [4]; 0.01 µM 25% | [4]; 2.5 µM 26.2% | [4]; 5 µM 34.7% | [5]; 0.01 µM 18% | [5]; 5 µM 17.5% | [5]; 10 µM 34.6% and 13% | [6]; 0.01 µM 24.9% | [6]; 2.5 µM 34.2% | [6]; 5 µM 40.3% | [6]; 10 µM 41.8% and 42.9% | [7]; 0.01 µM 35.4% | [7]; 5 µM 42.1% | [7]; 10 µM 35.1% and 42.3% | [8]; 2.5 µM 71.3% | [8]; 5 µM 76.6% | [8]; 10 µM 75.7% | [9]; 0.01 µM 72.5% | [9]; 5 µM 21.3% | [9]; 10 µM 25.7% and 32%
-45.5% (active) and 37.3% (inactive): [4]; 10 µM
active: [1]; 0.01 µM 3.27% | [1]; 2.5 µM -29.4% | [1]; 5 µM -21.4% | [1]; 10 µM -21.5% and -18.2% | [2]; 0.01 µM -1.17% | [2]; 2.5 µM -28% | [2]; 5 µM -16.7% | [2]; 10 µM -38.5% and -19.3% | [5]; 2.5 µM 4.29% | [7]; 2.5 µM 9.12% | [9]; 2.5 µM 3.85%

CCC(C)(c1ccc(O)c(C)c1)c1ccc(O)c(C)c1
inactive: [1]; 10 µM 104% | [2]; 10 µM 64.8% | [3]; 10 µM 105% | [4]; 10 µM 86.1% | [5]; 10 µM 95.2% | [6]; 10 µM 68.9% | [7]; 10 µM 104% | [8]; 10 µM 133% | [9]; 10 µM 94.4%

Cn1ncc2cc3c(Nc4ccc(Cl)cc4)cccc3nc21
inactive: [1]; 10 µM 78.7% | [2]; 10 µM 97.2% | [3]; 10 µM 99.3% | [4]; 10 µM 79.8% | [5]; 10 µM 82.1% | [6]; 10 µM 98.6% | [7]; 10 µM 87% | [8]; 10 µM 95.8% | [9]; 10 µM 99.4%
